Screens deposited in PubChem BioAssay by National Center for Advancing Translational Sciences (NCATS).
This is a sample that favours compounds with a hit; in the whole collection about 15% have one here.
TDP1 cell noCPT: qHTS for Inhibitors of human tyrosyl-DNA phosphodiesterase 1 (TDP1): qHTS in cells in absence of CPT; DT40 Tdp1-/- hTDP1 cells, no CPT, ATP luminescence, 48 h; Potency, µM (doses to about 46.2 µM), without a hit: at the highest dose activity change, negative = growth inhibition, usual class: inhibitors; 420,000 compounds, 15% hits; also: nearly all actives have a fitted effect of over 55% in size
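Camptothecin absent (DMSO only). Human TDP1-complemented DT40 knockout cells, 400 cells/well, 37 °C for minimum 48 hr; ATP measured via CellTiter-Glo, 30 min dark incubation, luminescence.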
RORg inh: ROR gamma (mouse) transcription inhibition; Potency, µM (top dose mostly 53.6 µM), inactives show at the top dose activity change, negative = inhibition, usual class: inhibitors; P51450; 310,000 compounds, 5.4% hits; Drosophila S2 Gal4-RORgamma UAS-luciferase reporter, 20 h; also: nearly all actives have a fitted effect of over 60% in size
Target sequence (P51450 whole entry, looked up, the tested form may be a part): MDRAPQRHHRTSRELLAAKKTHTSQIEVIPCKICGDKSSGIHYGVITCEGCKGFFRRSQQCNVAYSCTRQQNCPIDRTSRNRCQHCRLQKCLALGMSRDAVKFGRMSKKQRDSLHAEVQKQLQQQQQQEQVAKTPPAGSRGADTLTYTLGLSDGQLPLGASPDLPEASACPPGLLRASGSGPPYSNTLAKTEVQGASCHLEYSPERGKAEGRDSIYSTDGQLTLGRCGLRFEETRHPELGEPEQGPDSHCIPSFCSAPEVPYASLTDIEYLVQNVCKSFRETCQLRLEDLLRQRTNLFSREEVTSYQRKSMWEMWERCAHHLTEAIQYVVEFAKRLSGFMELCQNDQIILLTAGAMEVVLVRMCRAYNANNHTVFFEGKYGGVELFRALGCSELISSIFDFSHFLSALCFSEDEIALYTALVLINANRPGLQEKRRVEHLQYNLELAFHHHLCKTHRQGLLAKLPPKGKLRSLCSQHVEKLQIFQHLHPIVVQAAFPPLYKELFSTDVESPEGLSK
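Stable Schneider cell line, Gal4 DNA-binding domain fused to ROR gamma, UAS-luciferase. Cmpd 1 hr RT → CuSO4 700 uM final → 20 hr RT → luciferase reagent 10 min → luminescence.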
ELG1 DNA repair: inhibitors of ELG1-dependent DNA repair in HEK293T cells. 330,000 compounds, 2.3% hits. HEK293T ELG1-luciferase reporter, luminescence, 16 h; DNA damage induced by 5-fluorouridine. Potency, µM (series often up to 46.1 µM), for inactives: at the top dose activity change, negative = inhibition, actives largely listed as inhibitors; also: nearly all actives have a fitted effect of over 55% in size
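Quantitative HTS, concentration-response format. 2,000 cells/well co-treated with 5-fluorouridine and compound, 16 hr in 5% CO2 at 37 °C; ONE-Glo luminescence read after 30 min.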
DT40 TDP1 CPT: growth inhibition of DT40 Tdp1-/-;hTDP1 cells with camptothecin (screen for TDP1 inhibitors); chicken DT40 Tdp1-/-;hTDP1 cells + 20 nM CPT, ATP luminescence, 48 h; Potency, µM (series often up to 46.2 µM), for the others: at the highest dose activity change, negative = growth inhibition, most hits filed as inhibitors; 420,000 compounds, 12% hits; AID 686979; also: nearly all actives have a fitted effect of over 55% in size
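Cell growth measured by CellTiter-Glo luminescence after a minimum 48 h, 37 C compound exposure with 20 nM CPT in Tdp1-knockout DT40 cells stably expressing hTDP1, seeded 400/well; qHTS titration format.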
Gal4-VP16 FLuc: Gal4-VP16 reporter inhibition counter-screen; 310,000 compounds, 3.5% hits; Drosophila S2 Gal4-VP16 UAS-luciferase, luminescence, 20 h; Potency, µM (top dose mostly 53.6 µM), without a hit: at the top dose activity, negative = inhibition, most hits filed as inhibitors; AID 2546;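 also: Gal4-VP16 expression switched on by copper sulfate through the metallothionein promoter; nearly all actives have a fitted effect of over 50% in size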
12-LOX inh: blocks human arachidonate 12S-lipoxygenase; purified 12hLO, xylenol orange hydroperoxide absorbance; Potency, µM (titrated, usually from 108 µM), inactives show at the top dose activity change, negative = inhibition, hits mostly inhibitors; 580,000 compounds, 1.1% hits
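Purified human 12hLO (150 nM final) in 25 mM Hepes, 0.01% Triton X-100, pH 7.0 was preincubated 15 min at room temperature with compound. Then 40 uM arachidonic acid was added, 30 min. Hydroperoxide was read by Fe-XO absorbance ratio 573/405 nm.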
The depositor's hits bear a star; u = inconclusive; x = not tested or not shown; [ ] = dose if it differs, or a comment. Calls follow the shape of the dose curve; as a rule, active = well fitted curve in the direction sought with a large enough effect; inconclusive = small, poorly fitted or top-dose-only effect, or another doubt; inactive = no such curve, though single readings can be large; an effect the other way counts as inactive or inconclusive. % is scaled to controls: 0 for no effect and ±100 for the full control effect; potency is read from the fitted curve at half-maximal effect.

SMILES	TDP1 cell noCPT	RORg inh	ELG1 DNA repair	DT40 TDP1 CPT	Gal4-VP16 FLuc	12-LOX inh
COc1ccc2c(c1)CCc1sc(NC(=O)c3ccco3)nc1-2	u	-20%	u	u	-1%	x
CCC(=O)C1=C(c2ccc(Cl)cc2)N(C(=O)CC)n2c(C)nnc2S1	7.3µM*	x	x	8.2µM*	x	-19%
COc1cc(C)cc2oc(=O)c(CC(=O)NCCc3ccccc3)c(C)c12	x	x	x	x	x	42%
Cc1c(C(=O)NCc2ccccc2)oc2c1-c1[nH]ncc1CC2	-16%	x	x	u	x	0%
O=C(CN1CCCc2ccccc21)Nc1cccc(S(=O)(=O)N2CCOCC2)c1	u	x	0%	u	x	64%
C(=C\c1ccccc1)/C=N/n1c2ccccc2c2ccccc21	x	x	x	x	x	-11%
COc1ccc(-n2nnnc2SCC(=O)Nc2nnc(C)s2)cc1	5.6µM*	-24%	2%	6.3µM*	4%	-29%
Cc1ccc(Nc2nc(-c3cccs3)cs2)nc1	u	11µM*	u	u	13µM*	-21%
CCc1nc(-c2c3n(c(=O)n(CC(=O)Nc4cc(C)ccc4OC)c2=O)CCCC3)no1	x	x	x	x	x	41%
CCOc1ccc(C(=O)N2CCC(c3nnc(Cn4cccn4)n3C)CC2)o1	x	x	x	x	x	23%
CCCc1sc(N/N=C/c2ccccn2)nc1-c1ccc(F)cc1	4.6µM*	0.28µM*	u	4.6µM*	0.32µM*	x
COCc1nnc2n1CCC(NC(=O)CCCc1nc3ccccc3s1)CC2 (stereo not drawn)	x	x	x	x	x	21%
O=C(Nc1ccccc1)c1nc(S(=O)(=O)Cc2ccccc2F)ncc1Cl	1.1µM*	x	x	1.1µM*	x	x
CC1(C)CN(C2CCCCC2)C(=O)[C@H]1CC(=O)Nc1ccccc1	u	x	x	-21%	x	12%
O=C(CCC(=O)N1CCC(c2noc3ccc(F)cc23)CC1)N1CCOCC1	x	x	x	x	x	8%
CN1CCN(C2CCCCC2NS(=O)(=O)c2ccc(Cl)cc2)CC1 (stereo not drawn)	5%	0%	u	-17%	-3%	x
O=C(CCCOc1ccc(Cl)cc1Cl)NCCc1nnc2ccccn12	-23%	40%	28%	-19%	-5%	-7%
CCOc1ccc(N2C(=O)/C(=C/c3cc(OC)c(OC)c(OC)c3)N(CC(=O)OC)C2=S)cc1	18µM*	u	u	u	0%	47%
COc1ccc(CCNC(=O)c2ccccc2NC(=O)CN2CCN(c3ccccc3O)CC2)cc1	10µM*	x	5.2µM*	u	x	5%
C=CCn1c(C)cc(C(=O)COc2ccc(C)nc2[N+](=O)[O-])c1C	21µM*	33%	u	u	-3%	2%
CCc1nc2c(OCCC3CCCCC3)cccn2c1N(C)C(=O)C1CC1	13µM*	x	x	18µM*	x	x
COc1cc(-c2cnc3c(NC=O)cc(-c4ccccc4)cn23)cc(OC)c1OC	0.046µM*	x	x	0.0092µM*	x	-6%
CS(=O)(=O)N(CC(=O)N1CCOCC1)c1cccc(F)c1	10%	0%	14%	10%	-19%	4%
CCCCn1c(=S)[nH]c2cc(S(=O)(=O)N3CCOCC3)ccc21	u	x	0%	u	x	u
NC(=S)NNC(=O)Nc1cccc(Cl)c1	0%	-11%	-2%	-4%	-9%	-26%
SMILES	TDP1 cell noCPT	RORg inh	ELG1 DNA repair	DT40 TDP1 CPT	Gal4-VP16 FLuc	12-LOX inh
COC(=O)C1=C(C)N(Cc2ccc(C)cc2)C(=O)/C1=C\c1ccc(O)c(OC)c1	-29%	-30%	-14%	2%	-6%	28µM*
CN1CCCCCCN(S(=O)(=O)c2ccc3c(c2)CCC3)[C@H]2CCC[C@H]2C1=O	x	x	x	x	x	17%
CC1CN(Cc2ccc(Cl)cc2Cl)CC(C)O1 (stereo not drawn)	u	16%	u	-3%	-2%	0.63µM*
O=C1CSC(=S)N1/N=C/c1ccc(C(F)(F)F)cc1	u	u	-5%	u	-1%	u
O=C1CC(SC(=Nc2ccccc2)Nc2ccccc2)C(=O)N1c1cccc(Cl)c1 (stereo not drawn)	18µM*	u	-17%	u	-15%	-10%
Cc1cccc(C)c1OCC(=O)Nc1ccc2oc(C(F)(F)F)nc2c1	x	x	x	x	x	6%
COc1ccc(S(=O)(=O)N2CC[C@H]3NC(=O)N(c4ccc(Oc5ccccc5)cc4)C(=O)[C@H]32)cc1	x	x	x	x	x	13%
COc1cccc(-c2nc(NCc3ccccc3)c3ccccc3n2)c1	16µM*	29%	x	u	-30%	u
Cc1cccc(COC[C@H](Cc2ccccc2)N2CCN(C(=O)c3cccc(C)c3)CCC2=O)c1	u	4%	x	u	-10%	u
Cc1nc(N2CCN(C(=O)c3ccco3)CC2)c2c3c(sc2n1)CCC3	12µM*	-20%[10 µM]	23µM*	16µM*	1%	u
CC(C)CN(CC(C)C)C(=S)NC1CCCCC1	u	2.8µM*	1%	u	7.1µM*	-7%
Cc1ccc(CNc2ccc(-c3nc(-c4ccccn4)no3)cc2[N+](=O)[O-])cc1	u	x	x	u	x	-11%
CCOC(=O)c1sc(Nc2nc(C)cc(OC)n2)nc1C	13µM*	2%	-20%	u	5%	1%
COc1cccc(CN2CCN(C(=O)c3cc(-c4ccncc4)nc4ccc(C)cc34)CC2)c1	16µM*	x	x	23µM*	x	24%
CCOc1ccc(-n2nc3ccc(NC(=O)c4cccc(F)c4)cc3n2)cc1	x	x	x	x	x	-23%
CCCCNC(=O)CC(c1cccc([N+](=O)[O-])c1)c1c[nH]c2ccccc12 (stereo not drawn)	x	x	x	x	x	-6%
COC(=O)c1ccc(OCc2cc(OC)c(Br)cc2OC)cc1	x	x	x	x	x	3%
N#Cc1c(N)nc(SCC(=O)OCc2ccccc2)c(C#N)c1-c1ccco1	-5%	0%	2%	-1%	2%	-25%
C[C@]12c3[nH]c4cc(-c5ccco5)ccc4c3CCN1C(=O)[C@@H](CC(=O)NCC13CC4CC(CC(C4)C1)C3)C[C@@H]2C(=O)N1CCCCC1	6.5µM*	x	1%	5.2µM*	x	-25%
CC1=NN(c2ccccc2)C(=O)/C1=C/N(C)C	4%	-16%	0%	u	-9%	-15%
